According to the supplement of paper PMC11732987, “Enantioselective OTUD7B fragment discovery through chemoproteomics screening and high-throughput optimisation” (Communications Chemistry, 2025):

Key:
Assay in all cases: log2 ratio of Biotin-Ahx-Ub-VS probe labelling (fragment/DMSO); higher = less target engagement (more negative = stronger competition), active = hit call of the paper (q ≤ 0.05, log2 ratio ≤ -1)
Conditions in all cases: compound concentration: 200 uM; treatment time: 3 h
USP34 = USP34 (UniProt Q70CQ2)
In short: (§1)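 HEK293T lysate, 495 µg per sample in Tris/CHAPS/IGEPAL buffer with protease inhibitors, was treated in triplicate with fragment at 200 µM or vehicle for 3 h and then with Biotin-Ahx-Ub-VS at 0.5 µM final for 1 h. Labelled DUBs were NeutrAvidin-enriched, digested with LysC and trypsin, and run by diaPASEF LC-MS/MS. Spectronaut label-free quantities were global-median-normalised, and values are average log2 fragment/vehicle ratios by unpaired t-test on proteins with ≥2 unique peptides.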

USP36 = biological target: T1, USP36 (UniProt Q9P275)
T1 sequence (whole entry): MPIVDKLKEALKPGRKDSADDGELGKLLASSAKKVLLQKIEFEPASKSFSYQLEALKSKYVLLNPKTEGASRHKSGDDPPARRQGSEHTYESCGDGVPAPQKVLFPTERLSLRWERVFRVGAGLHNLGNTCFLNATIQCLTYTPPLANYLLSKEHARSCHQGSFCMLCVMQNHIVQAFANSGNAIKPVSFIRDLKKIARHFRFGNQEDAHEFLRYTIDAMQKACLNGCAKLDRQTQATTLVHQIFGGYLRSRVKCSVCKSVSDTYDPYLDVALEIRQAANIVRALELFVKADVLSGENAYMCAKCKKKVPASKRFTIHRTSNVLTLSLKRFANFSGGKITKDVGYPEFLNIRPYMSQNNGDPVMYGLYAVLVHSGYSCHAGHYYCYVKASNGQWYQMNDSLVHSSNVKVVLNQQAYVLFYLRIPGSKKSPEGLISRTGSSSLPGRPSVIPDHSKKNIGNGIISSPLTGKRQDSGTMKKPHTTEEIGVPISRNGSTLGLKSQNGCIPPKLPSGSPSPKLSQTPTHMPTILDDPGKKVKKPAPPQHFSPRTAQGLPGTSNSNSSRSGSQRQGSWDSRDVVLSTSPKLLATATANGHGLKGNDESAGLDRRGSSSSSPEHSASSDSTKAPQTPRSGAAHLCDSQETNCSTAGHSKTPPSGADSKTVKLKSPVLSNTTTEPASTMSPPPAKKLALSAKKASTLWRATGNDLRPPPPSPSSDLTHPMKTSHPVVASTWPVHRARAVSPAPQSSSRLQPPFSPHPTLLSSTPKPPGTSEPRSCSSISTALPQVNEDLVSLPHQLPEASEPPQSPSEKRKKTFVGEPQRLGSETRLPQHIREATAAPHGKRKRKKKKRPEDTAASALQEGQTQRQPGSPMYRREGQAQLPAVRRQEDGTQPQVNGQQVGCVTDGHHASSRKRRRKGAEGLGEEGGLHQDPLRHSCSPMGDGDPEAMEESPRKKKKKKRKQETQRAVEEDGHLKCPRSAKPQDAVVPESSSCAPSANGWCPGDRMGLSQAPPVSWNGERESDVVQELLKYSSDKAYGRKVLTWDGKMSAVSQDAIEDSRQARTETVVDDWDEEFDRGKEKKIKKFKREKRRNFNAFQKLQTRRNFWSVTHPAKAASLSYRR
In short: as §1

USP38 = biological target: T2, USP38 (UniProt Q8NB14)
T2 sequence (whole entry): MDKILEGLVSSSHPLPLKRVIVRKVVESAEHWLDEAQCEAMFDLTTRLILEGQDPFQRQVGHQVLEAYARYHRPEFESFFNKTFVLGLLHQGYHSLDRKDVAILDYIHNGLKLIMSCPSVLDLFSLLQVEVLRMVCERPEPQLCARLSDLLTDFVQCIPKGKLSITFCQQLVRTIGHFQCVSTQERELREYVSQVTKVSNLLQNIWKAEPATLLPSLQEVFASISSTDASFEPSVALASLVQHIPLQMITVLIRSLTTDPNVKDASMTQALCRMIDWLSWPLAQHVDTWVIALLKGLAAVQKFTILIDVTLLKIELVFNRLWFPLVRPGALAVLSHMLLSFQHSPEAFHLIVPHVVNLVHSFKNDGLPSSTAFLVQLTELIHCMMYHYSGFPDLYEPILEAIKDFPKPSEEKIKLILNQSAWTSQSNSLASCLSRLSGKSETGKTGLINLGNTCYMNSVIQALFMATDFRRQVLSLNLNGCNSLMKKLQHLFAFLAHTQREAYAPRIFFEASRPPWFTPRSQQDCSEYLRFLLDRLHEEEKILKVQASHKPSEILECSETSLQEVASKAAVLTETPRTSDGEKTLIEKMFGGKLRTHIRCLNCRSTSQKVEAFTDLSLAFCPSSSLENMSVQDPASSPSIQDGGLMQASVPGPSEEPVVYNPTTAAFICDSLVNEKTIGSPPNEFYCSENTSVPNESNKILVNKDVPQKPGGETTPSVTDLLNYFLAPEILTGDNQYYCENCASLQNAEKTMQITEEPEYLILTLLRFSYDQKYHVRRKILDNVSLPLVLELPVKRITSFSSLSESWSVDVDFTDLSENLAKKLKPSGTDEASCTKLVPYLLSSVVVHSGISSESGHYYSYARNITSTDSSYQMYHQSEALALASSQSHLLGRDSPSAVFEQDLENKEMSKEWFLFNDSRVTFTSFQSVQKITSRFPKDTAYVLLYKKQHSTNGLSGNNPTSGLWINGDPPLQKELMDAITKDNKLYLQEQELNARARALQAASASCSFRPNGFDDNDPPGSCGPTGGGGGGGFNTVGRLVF
In short: as §1

USP39 = biological target: T3, USP39 (UniProt Q53GS9)
T3 sequence (whole entry): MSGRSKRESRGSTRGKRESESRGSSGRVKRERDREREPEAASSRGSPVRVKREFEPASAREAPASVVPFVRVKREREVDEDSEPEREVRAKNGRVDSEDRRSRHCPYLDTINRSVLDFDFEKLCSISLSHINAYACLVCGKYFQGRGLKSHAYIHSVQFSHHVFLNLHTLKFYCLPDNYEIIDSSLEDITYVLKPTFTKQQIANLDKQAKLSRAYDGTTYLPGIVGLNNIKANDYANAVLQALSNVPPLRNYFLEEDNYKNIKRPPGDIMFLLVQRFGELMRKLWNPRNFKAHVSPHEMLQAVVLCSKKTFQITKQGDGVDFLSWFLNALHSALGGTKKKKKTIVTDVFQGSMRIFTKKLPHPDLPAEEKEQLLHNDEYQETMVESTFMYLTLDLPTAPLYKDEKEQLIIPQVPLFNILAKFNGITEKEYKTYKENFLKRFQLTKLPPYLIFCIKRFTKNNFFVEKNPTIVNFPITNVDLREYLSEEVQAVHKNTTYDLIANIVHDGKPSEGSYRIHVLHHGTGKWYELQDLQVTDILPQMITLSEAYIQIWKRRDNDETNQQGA
In short: as §1

USP4 = biological target: T4, USP4 (UniProt Q13107)
T4 sequence (whole entry): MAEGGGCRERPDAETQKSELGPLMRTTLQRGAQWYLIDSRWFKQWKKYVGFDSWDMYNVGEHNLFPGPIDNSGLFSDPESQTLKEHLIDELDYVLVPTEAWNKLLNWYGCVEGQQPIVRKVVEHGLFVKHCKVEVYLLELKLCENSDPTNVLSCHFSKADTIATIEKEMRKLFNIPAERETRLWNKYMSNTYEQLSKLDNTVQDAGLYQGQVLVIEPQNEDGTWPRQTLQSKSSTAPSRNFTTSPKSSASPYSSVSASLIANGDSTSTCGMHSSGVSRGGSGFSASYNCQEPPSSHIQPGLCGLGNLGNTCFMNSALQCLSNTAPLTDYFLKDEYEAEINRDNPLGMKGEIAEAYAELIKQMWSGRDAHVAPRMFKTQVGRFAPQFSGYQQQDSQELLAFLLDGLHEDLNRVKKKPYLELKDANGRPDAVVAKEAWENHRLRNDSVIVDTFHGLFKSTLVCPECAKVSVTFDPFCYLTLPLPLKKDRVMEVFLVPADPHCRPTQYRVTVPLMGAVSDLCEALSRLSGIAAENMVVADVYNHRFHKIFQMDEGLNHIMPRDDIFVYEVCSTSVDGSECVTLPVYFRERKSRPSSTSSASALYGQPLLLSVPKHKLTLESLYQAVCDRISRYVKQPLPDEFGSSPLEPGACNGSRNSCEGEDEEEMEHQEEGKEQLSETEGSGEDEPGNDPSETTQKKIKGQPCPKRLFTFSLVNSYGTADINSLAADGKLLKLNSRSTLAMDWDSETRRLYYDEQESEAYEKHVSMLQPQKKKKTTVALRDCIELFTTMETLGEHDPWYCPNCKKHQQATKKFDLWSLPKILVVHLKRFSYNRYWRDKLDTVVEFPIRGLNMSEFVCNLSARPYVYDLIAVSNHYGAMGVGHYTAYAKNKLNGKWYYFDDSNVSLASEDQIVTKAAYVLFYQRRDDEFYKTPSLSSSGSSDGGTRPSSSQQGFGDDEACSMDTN
In short: as §1

Measured: log2 ratio of Biotin-Ahx-Ub-VS probe labelling

USP34, sequence (Q70CQ2 whole entry, the tested form may be a part): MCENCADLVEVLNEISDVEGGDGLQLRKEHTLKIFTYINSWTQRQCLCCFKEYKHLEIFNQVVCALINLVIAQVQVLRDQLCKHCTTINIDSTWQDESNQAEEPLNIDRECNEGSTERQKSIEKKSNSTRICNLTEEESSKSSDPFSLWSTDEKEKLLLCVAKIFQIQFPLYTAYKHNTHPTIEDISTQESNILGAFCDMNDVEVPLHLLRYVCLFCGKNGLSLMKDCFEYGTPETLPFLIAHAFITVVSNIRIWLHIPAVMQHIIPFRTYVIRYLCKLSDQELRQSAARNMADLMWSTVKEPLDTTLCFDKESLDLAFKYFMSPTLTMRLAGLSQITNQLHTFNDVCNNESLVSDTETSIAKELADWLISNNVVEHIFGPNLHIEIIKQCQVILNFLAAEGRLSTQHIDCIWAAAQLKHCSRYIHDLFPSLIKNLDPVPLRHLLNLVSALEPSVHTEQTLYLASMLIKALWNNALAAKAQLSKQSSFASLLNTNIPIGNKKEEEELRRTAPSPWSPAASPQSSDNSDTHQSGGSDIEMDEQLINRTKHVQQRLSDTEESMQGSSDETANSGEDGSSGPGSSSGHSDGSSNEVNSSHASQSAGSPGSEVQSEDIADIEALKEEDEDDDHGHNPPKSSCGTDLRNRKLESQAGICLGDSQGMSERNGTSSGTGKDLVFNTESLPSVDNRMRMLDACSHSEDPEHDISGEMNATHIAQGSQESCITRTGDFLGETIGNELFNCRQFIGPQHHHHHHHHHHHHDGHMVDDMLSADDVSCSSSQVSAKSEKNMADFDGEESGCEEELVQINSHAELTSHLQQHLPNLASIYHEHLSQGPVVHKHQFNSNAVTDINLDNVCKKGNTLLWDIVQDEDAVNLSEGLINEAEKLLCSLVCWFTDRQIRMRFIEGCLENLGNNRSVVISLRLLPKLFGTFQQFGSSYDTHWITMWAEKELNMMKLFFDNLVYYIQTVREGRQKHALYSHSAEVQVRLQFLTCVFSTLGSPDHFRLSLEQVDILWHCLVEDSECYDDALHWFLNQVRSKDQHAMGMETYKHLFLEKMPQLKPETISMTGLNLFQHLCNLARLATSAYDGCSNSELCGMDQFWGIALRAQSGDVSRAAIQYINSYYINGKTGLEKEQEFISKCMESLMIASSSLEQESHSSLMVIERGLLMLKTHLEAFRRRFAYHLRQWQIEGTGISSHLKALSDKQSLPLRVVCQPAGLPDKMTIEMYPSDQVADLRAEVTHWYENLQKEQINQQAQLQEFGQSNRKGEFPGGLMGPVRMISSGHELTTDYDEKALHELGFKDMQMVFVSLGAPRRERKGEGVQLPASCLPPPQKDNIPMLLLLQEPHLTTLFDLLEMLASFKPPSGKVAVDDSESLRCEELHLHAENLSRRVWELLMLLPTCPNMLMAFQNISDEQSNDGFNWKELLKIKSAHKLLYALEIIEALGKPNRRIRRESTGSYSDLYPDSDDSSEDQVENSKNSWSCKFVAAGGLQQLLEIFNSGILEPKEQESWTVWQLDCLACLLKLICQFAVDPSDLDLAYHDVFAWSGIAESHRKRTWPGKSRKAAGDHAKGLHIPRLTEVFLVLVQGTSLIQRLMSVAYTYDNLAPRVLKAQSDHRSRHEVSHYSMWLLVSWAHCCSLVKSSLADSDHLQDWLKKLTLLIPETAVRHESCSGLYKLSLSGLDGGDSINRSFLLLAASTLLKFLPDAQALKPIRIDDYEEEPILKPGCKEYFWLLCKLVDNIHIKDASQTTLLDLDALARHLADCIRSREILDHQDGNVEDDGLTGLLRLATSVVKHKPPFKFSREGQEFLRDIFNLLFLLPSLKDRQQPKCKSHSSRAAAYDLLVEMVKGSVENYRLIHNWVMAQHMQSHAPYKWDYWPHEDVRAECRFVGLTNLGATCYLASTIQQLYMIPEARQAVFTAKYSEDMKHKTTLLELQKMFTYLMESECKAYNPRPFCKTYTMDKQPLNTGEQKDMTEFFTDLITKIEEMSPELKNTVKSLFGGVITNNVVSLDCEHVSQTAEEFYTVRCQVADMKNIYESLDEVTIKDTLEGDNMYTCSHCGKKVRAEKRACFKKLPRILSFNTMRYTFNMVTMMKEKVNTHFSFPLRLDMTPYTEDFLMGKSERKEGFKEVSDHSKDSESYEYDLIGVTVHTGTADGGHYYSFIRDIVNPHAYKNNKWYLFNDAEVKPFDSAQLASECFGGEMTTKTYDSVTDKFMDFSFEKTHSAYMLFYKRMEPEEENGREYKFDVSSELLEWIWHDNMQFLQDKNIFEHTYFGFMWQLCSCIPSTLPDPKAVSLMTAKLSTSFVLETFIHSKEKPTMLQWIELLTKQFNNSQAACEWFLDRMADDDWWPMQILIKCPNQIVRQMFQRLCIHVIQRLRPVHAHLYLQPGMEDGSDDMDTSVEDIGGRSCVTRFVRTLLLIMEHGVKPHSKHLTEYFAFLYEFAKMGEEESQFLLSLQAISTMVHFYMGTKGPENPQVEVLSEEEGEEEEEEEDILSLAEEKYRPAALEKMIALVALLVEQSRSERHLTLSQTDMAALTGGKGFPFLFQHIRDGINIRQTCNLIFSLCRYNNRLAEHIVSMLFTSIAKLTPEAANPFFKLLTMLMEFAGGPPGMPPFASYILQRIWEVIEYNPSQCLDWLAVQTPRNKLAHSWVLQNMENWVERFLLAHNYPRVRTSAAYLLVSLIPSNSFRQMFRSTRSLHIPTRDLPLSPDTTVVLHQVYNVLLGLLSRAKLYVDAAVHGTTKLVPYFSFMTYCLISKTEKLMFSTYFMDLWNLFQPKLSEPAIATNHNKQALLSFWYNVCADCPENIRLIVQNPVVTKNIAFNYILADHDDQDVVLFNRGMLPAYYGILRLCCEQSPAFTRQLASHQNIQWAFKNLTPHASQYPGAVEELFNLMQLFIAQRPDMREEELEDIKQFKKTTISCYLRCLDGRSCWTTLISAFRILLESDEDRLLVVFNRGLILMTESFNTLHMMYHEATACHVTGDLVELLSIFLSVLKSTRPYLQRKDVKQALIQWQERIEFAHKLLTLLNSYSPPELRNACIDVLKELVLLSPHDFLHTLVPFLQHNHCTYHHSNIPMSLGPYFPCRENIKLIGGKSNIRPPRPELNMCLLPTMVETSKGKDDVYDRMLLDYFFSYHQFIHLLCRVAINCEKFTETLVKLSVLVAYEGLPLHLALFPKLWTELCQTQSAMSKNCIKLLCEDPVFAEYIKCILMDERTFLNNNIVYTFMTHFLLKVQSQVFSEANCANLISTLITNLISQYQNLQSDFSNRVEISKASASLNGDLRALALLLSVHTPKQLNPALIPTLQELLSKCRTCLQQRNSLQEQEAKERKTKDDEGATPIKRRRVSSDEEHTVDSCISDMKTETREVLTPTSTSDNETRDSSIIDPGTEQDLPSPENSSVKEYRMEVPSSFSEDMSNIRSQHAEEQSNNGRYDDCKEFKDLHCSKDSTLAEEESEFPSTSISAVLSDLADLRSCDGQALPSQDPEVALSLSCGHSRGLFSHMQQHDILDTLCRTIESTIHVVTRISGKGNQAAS

Cc1ccc(C)c(NC(=O)CCl)c1
inactive: USP34 -0.458 | USP36 -0.1 | USP38 -0.159 | USP39 0.199 | USP4 -0.443
